Consider 87 molecules from PubChem BioAssay AID449746 (Sanford-Burnham Center for Chemical Genomics, 2010).

Structures are written as SMILES. Screen size: about 2,000 compounds; about 680 (34%) were called active. A selection follows. A number with no mark means an inactive call. Cut-off read from the data, not from the text of the source: active = inhibition mostly above about 28% (no sharp cut-off); inactive = mostly below about 22%.

A word on the inhibition: it is the drop in the measured response relative to a control, in per cent.

The assay is described as follows: PMA/ionomycin-induced NF-kB reporter inhibitors, 697 retest, confirmation, B-cell NF-kB inhibitor project, cell-based, luminescence, single concentration (AID 449746). Particulars: 697 B-cell NF-kB luciferase, 16 h, at 4 µM, hits give high values.
With `CC(C)C[C@@H](N)c1nnc(SCC(=O)c2ccc(Cl)cc2)o1`, the inhibition is 56.2% (active).
To `Cn1c(-c2ccc(F)cc2)cc2onc(-c3ccccc3Cl)c2c1=O` belongs -244%.
On to `C/C(=N\Nc1nc(Nc2ccccc2)nc(N2CCOCC2)n1)c1cccs1`, for which the inhibition is 34.2% (active).
For the molecule `COc1ccc(C(=O)NC2CCCc3c2cnn3-c2cccc(C)c2C)c(OC)n1` (configuration not stated), the inhibition is -397%.
Regarding `COc1ccc(C2=Nc3cc(C)ccc3OC2)cc1`, the inhibition is -255%.
As for `CCC(=O)Nc1ccc2nn(-c3ccc(F)cc3)nc2c1`, the inhibition is -298%.
To `Cc1cc(N=Nc2ccc3ccccc3c2)ccc1O` belongs -266%; to `Cc1cc(N)n2nc(-c3ccc(C(C)(C)C)cc3)cc2n1`, -470%; to `Cc1cccc(C(=O)Nc2ccc(CC(=O)O)cc2)c1`, 21.7% (active).
To `O=C(C1CCC1)N1CCN(S(=O)(=O)c2ccc([N+](=O)[O-])cc2)CC1` belongs 30.8% (active); to `COc1ccccc1OCc1nc2ccccc2s1`, -319%.
Consider `C/C=C(/C)C(=O)OC1Cc2c(ccc3ccc(=O)oc23)OC1(C)C` (configuration not stated), for which the inhibition was 50.1% (active).
Turning to `COc1cccc(-c2nc3cc(C)ccc3o2)c1`, the inhibition was -299%.
Take `c1ccc2[nH]c(-c3nc4ccccc4[nH]3)nc2c1`: the inhibition is -191%.
On to `Cc1ccc(N/C=C/C(=O)c2ccccc2)cc1C`, for which the inhibition is -12.9%.
`OCCCNc1nccc(-c2cc(Nc3cccc(Cl)c3)ncn2)n1`: the inhibition was 85.9% (active).
To `COc1ccc(-c2csc(Nc3ccccn3)n2)cc1` belongs -117%.
Take `CC(C)CC(=O)N/C(N)=N/c1nc2ccccc2s1`: the inhibition is -290%.
With `C=CCn1c(C)cc(C2=NNC(=NCC)SC2)c1C`, the inhibition was 2.7%.
For the molecule `O=c1c2c(nc3cc(-c4cccc(Cl)c4)[nH]n13)CCCC2`, the inhibition is -285%.
For the molecule `COc1ccc2nc(SCc3ccccc3)nc(C)c2c1`, the inhibition was -295%.
As to `CC(C)CCNC(=O)c1ccc2c(Cl)c3c(nc2c1)CCC3`, the inhibition is -231%.
As to `COc1ccc(-n2nnnc2-c2nc3ccccc3s2)cc1`, the inhibition was -323%.
In the case of `Cn1c(-c2ccc(C(F)(F)F)cc2)cc2onc(-c3ccccc3)c2c1=O`, the inhibition is -301%.
In the case of `CCOc1ccc(N/C=C/C(=O)c2ccccc2)cc1`, the inhibition was -272%.
As for `COc1cc(N=Cc2c(O)[nH]c3ccccc23)cc(OC)c1OC`, the inhibition is 20.8%.
`COc1ccc(CNC(=O)CNC(=O)c2sc3ccccc3c2Cl)cc1OC`: the inhibition is 3.3%.
Consider `C=CCSc1nc(N)cc(=O)[nH]1`, for which the inhibition is -19.9%.
The same measure for `Cc1ccc(C(=O)C[n+]2cc(-c3ccccc3)n3c2CCCCC3)cc1`: 11.4%; for `COc1ccc(Nc2nc(-c3ccccc3)cs2)cc1`: -131%.
As to `Cc1ccc(NC(=O)c2cc([N+](=O)[O-])ccc2Cl)c(O)c1`, the inhibition is 11.5%.
As for `Cn1c(-c2ccc(C(=O)c3ccccc3)s2)nc2ccccc21`, the inhibition was -249%.
For the molecule `COc1ccc(/C=C2\SC(=S)N(CCC(=O)Nc3ccccn3)C2=O)cc1OC`, the inhibition was 10.2%.
To `Cn1nccc1C(=O)NC1CCCc2c1cnn2-c1ccccc1F` (configuration not stated) belongs 97.9% (active).
Consider `Cc1ccc2cc3cc(C(=O)N4CCCCCC4)oc3nc2c1`, for which the inhibition was -242%.
Regarding `COc1cccc(NC(=O)[C@H](Cc2c[nH]c3ccccc23)NC(=O)[C@@H]2Cc3ccccc3CN2)c1`, the inhibition is 0.1%.
With `O=C(Nc1nc2ccccc2s1)c1ccc2c(c1)OCO2`, the inhibition is -466%.
On to `CCN1/C(=C\c2ccc3ccccc3[n+]2CC)Sc2cc(C)ccc21`, for which the inhibition is 68.5% (active).
`CNc1nc(Nc2ccc(C)c(Cl)c2)nc(N)c1[N+](=O)[O-]`: the inhibition was -231%.
In the case of `COc1ccc(C(=O)n2nc(-c3ccc(Cl)cc3)nc2N)cc1OC`, the inhibition was 46.5% (active).
To `CC(C)(C)c1ccc(Oc2ccc(N)cc2)cc1` belongs 17.2%.
On to `O=C(CN1C(=O)c2ccccc2S1(=O)=O)N1CCc2ccccc21`, for which the inhibition was 32.4% (active).
For the molecule `CC[C@]1(O)CC2CN(CCc3c([nH]c4ccccc34)[C@@](C(=O)OC)(c3cc4c(cc3OC)N(C=O)[C@H]3[C@@](O)(C(=O)OC)[C@H](OC(C)=O)[C@]5(CC)C=CCN6CC[C@]43[C@@H]65)C2)C1` (some centres not stated), the inhibition was -337%.
Consider `CCOc1cc(C(=O)N2CCc3cc(OC)c(OC)cc3C2)ccc1OC(F)F`, for which the inhibition is 43.5% (active).
To `Cc1ccc(-n2cc3ccc([N+](=O)[O-])cc3n2)cc1` belongs -341%; to `CCn1c(O)c(N=NC2=NC(=O)CS2)c2cc(C)ccc21`, 17.4%.
Consider `COC(=O)C1=C(C(=O)c2ccc(C)cc2)C(c2ccccc2)n2nnnc2N1` (configuration not stated), for which the inhibition was 22.4%.
Take `Fc1ccccc1/C=N/Nc1cc(N2CCCCC2)ncn1`: the inhibition is -264%.
`CCCc1nc2c(C)cc(-c3nc4ccccc4n3C)cc2n1Cc1ccc(-c2ccccc2C(=O)O)cc1`: the inhibition is 28.4% (active).
In the case of `Clc1ccc2nc(CSc3ccccc3)cn2c1`, the inhibition is -248%.
The same measure for `COc1c(C)c2c(c(O)c1C/C=C(\C)CCC(=O)O)C(=O)OC2`: -398%; for `CCNC(=O)CCc1nc(-c2ccc(C(C)(C)C)cc2)no1`: 79.3% (active); for `O=C(NCCCN1CCOCC1)c1cc(-c2ccc(Cl)cc2)on1`: 17.5%.
Regarding `NS(=O)(=O)c1ccccc1NC(=O)c1c(O)c2ccccc2[nH]c1=O`, the inhibition was -472%.
As to `CNC(=O)c1ccc(NC(=O)c2cccc(C(F)(F)F)c2)cc1`, the inhibition is 12.7%.
To `Cn1c(=O)cc(SCC(=O)N2CCCC2)c2cc(Cl)ccc21` belongs 38.2% (active).
To `Cc1cccc(Nc2nc(-c3ccccc3)cs2)n1` belongs -201%; to `CCOC(=O)c1c(-c2ccc(C)cc2C)csc1NC(=O)CSc1nnnn1C`, -192%; to `Cn1nccc1C(=O)NC1CCCc2c1cnn2-c1ccc(F)cc1F` (configuration not stated), 105% (active).
Take `Cc1ccc(O)c(NC(=O)COc2cc(C)ccc2C)c1`: the inhibition is 28.7% (active).
Turning to `Clc1ccc(Nc2ccc3ccccc3n2)cc1`, the inhibition is -340%.
With `COc1ccc(/C=N/Nc2ccccc2C(=O)O)cc1`, the inhibition was -12.1%.
Take `CCOc1ccc(C(c2c(C)[nH][nH]c2=O)c2c(C)[nH][nH]c2=O)cc1OCC`: the inhibition is 18.2%.
For the molecule `COc1cc(/C=N/NC(=O)c2ccc(N3CCCC3=O)cc2)ccc1O`, the inhibition was -89.1%.
`O=c1[nH]c(-c2ccccc2)c(-c2ccccc2)[nH]1`: the inhibition was 25.8%.
Regarding `Cn1c(=O)n(C)c2cc(C(=O)Nc3ccc4c(c3)OCO4)ccc21`, the inhibition is 35.1% (active).
As for `CC[n+]1cc(C)ccc1/C=C/c1ccc(N(C)C)cc1`, the inhibition is 17.4%.
On to `COc1ccc(-c2nc(-c3ccccc3)no2)c(OC)c1`, for which the inhibition is -330%.
With `O=C(/C=C/c1ccc(OCc2c(F)cccc2Cl)cc1)N1CCOCC1`, the inhibition was -278%.
As for `Cc1cc2nc(-c3ccc(NC(=O)c4cccnc4)cc3)oc2cc1C`, the inhibition is -187%.
The same measure for `O=C(O)COc1ccc(-c2nccc(-c3cccs3)n2)cc1`: 55% (active); for `COc1ccc(CNC(=O)[C@@H]2CC=C[C@@H]3CCN(C4CC4)C(=O)[C@@H]32)cc1`: 6.95%.
Regarding `OCCN1CCN(C(=S)c2ccc(-c3ccccc3)cc2)CC1`, the inhibition is 47% (active).
On to `COc1cccc(/C=C/c2ccc3ccccc3n2)c1OC(C)=O`, for which the inhibition was -459%.
Take `COc1ccc(/C=N\NC(=O)c2sc(N)nc2C)cc1OC`: the inhibition is 7.5%.
In the case of `O=C(O)CCn1c(O)c(C=C2N=c3ccccc3=N2)sc1=S`, the inhibition was 58.5% (active).
Consider `C=CCOc1ccc(/C=C2\SC(=S)N(CCC(=O)O)C2=O)cc1`, for which the inhibition is 54.5% (active).
To `CCCCCc1ccc(-c2ccc(C(=O)O)cc2)nc1` belongs -165%; to `CCCNC(=O)c1ccc(N2CCC3(CC2)CC(c2cccc(Br)c2)=NO3)c(NC(=O)c2ccco2)c1`, 16.6%.
As to `O=C(NC(Nc1nc2ccc([N+](=O)[O-])cc2s1)(C(F)(F)F)C(F)(F)F)c1ccccc1`, the inhibition is -31.2%.
In the case of `CCOc1cccc(/C=C/c2ccc3ccccc3n2)c1OC(C)=O`, the inhibition was -337%.
Turning to `C[C@@H]1C[C@@H]2O[C@H]2/C=C\C=C\C(=O)Cc2c(Cl)c(O)cc(O)c2C(=O)O1`, the inhibition is 79.9% (active).
To `CCc1ccc2oc(-c3ccc(N)cc3)nc2c1` belongs -417%; to `Cc1cc(Nc2cc(N3CCN(C)CC3)nc(Sc3ccc(NC(=O)C4CC4)cc3)n2)n[nH]1`, 27.8%.
In the case of `CCOC(=O)c1cc2c(=O)n3ccccc3nc2n(CC(C)C)c1=NC(=O)c1c(-c2c(F)cccc2Cl)noc1C`, the inhibition was 33% (active).
For `Cc1ccc(OCc2nc3ccccc3n2C)cc1`, the inhibition is -216%.
Take `Cc1cccc(-n2c(C)cc(/C=N\NC(=O)c3cccs3)c2C)c1`: the inhibition is -11.6%.
